HT1080-NT tox – kills 2HG-producing HT-1080-NT fibrosarcoma cells; actives 1.6% (n = 360,000); AID 686970; Potency, µM (titrated, usually from 46.1 µM), for the others: top-dose activity, negative = less viability, most hits filed as cytotoxic; HT-1080-NT fibrosarcoma viability, CellTiter-Glo ATP luminescence, 48 h;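 also: NT is the 2HG producing partner of a matched IDH1 knockdown line; potency is read from the fitted curve at half-maximal effect; 0% = DMSO-treated cells and -100% = media-only wells without cells; nearly all actives have a fitted effect of over 55% in size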
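A 48-hour cytotoxicity screen used HT-1080-NT cells plated 2 hours before compound delivery. ATP-based CellTiter-Glo luminescence measured viability, normalized to DMSO and no-cell controls.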
HT1080 IDH1KD tx – toxicity to HT-1080 IDH1 knockdown cells (counter line); HT-1080 IDH1 knockdown viability, ATP luminescence, 48 h; actives 2% (n = 360,000); Potency, µM (titrated, usually from 46.1 µM), inactives show at the top dose activity, negative = toxicity, usual class: cytotoxic;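 also: potency is read from the fitted curve at half-maximal effect; 0% = DMSO wells and -100% = cell-free medium wells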
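HT-1080-IDH1KD cells (IDH1 knocked down), 750/well in RPMI with 5% FBS, treated with compound 48 h at 37 degrees C. Viability by CellTiter-Glo luminescence, normalised to DMSO and no-cell wells; concentration-response curves classed.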
IL1B secr inh – blocks inflammasome-driven IL-1 beta release | THP-1 LPS/ATP IL-1B secretion, AlphaLISA, 16 h; hits give low values | activity change, % at 57.5 µM | actives 4.7% (n = 360,000) | AID 743279; in the data active = activity change below about -50%; inconclusive = mostly about -30% to -49%
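Secreted IL-1B measured by AlphaLISA bead assay after 16 h compound exposure of THP-1 cells; compounds (final up to 57.5 uM) added 1 h before LPS (250 ng/mL) and ATP (1.25 mM) stimulation; lower signal means less secretion.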
DT40 TDP1 CPT – DT40-hTDP1 cell growth loss with CPT. chicken DT40 Tdp1-/-;hTDP1 cells + 20 nM CPT, ATP luminescence, 48 h. Potency, µM (highest dose often 46.2 µM), without a hit: at the top dose activity change, negative = growth inhibition, most hits filed as inhibitors. actives 12% (n = 420,000). AID 686979; also: potency is read from the fitted curve at half-maximal effect; nearly all actives have a fitted effect of over 55% in size
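Chicken DT40 Tdp1-/- cells complemented with human TDP1, 400 cells/well, exposed to compounds plus 20 nM camptothecin for at least 48 h at 37 C; viability read as ATP content by CellTiter-Glo luminescence.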
DT40 TDP1 no CPT – qHTS for Inhibitors of human tyrosyl-DNA phosphodiesterase 1 (TDP1): qHTS in cells in absence of CPT | Potency, µM (titrated, usually from 46.2 µM), for inactives: at the highest dose activity change, negative = growth inhibition, most hits filed as inhibitors | AID 686978, 2013 | actives 15% (n = 420,000) | DT40 Tdp1-/- hTDP1 cells, no CPT, ATP luminescence, 48 h; also: potency is read from the fitted curve at half-maximal effect; nearly all actives have a fitted effect of over 55% in size
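Chicken DT40 Tdp1-/- cells stably complemented with human TDP1 were seeded at 400 cells/well with DMSO in place of 20 nM camptothecin. After compound pinning, cells grew at least 48 hr at 37 °C; viability read by CellTiter-Glo luminescence.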
The depositor's hits bear a star; u = inconclusive; x = no result given; ! = not active in a repeat. An excerpt weighted towards active compounds, which were near 19% of everything screened. Unless noted, calls follow the shape of the dose curve; as a rule, active = well fitted curve in the direction sought with a large enough effect; inconclusive = small, poorly fitted or top-dose-only effect, or another doubt; inactive = no such curve, though single readings can be large; an effect the other way counts as inactive or inconclusive. Unless noted, % is scaled to controls: 0 for no effect and ±100 for the full control effect.

SMILES	HT1080-NT tox	HT1080 IDH1KD tx	IL1B secr inh	DT40 TDP1 CPT	DT40 TDP1 no CPT
CCOC(=O)C1C(=O)NC23CCCC2C1c1ccccc1O3 (centres undefined)	18%	11%	-10	-3%	-8%
Cc1nn(Cc2ccccc2)c(C)c1C=C1C(=O)NC(=O)NC1=O	-1%	-1%	-106*	7%	-2%
COc1ccc(-n2nnnc2C(c2ccccc2)N2CCC3(CC2)C(=O)NCN3c2ccccc2)cc1 (centres undefined)	u	u	-59*	u	u
COc1ccccc1CCNC1CCC(C)CC1 (centres undefined)	-2%	2%	-11	-25%	u
O=c1[nH]cnc2[nH]ncc12	u	6%	18	u	-4%
Cc1ccc2[nH]c(C)c(CCNCc3ccco3)c2c1	-1%	-2%	-24	u	u
COC(=O)C12OCC34C(CC5C(C)=C(O)C(=O)CC5(C)C3C(O)C1O)OC(=O)C(OC(=O)/C=C(\C)C(C)C)C24 (centres undefined)	u	0.026µM*	-98*	0.041µM*	0.058µM*
N#CC(C#N)=NNc1ccc([N+](=O)[O-])cc1	21µM*	16µM*	-91*	21µM*	23µM*
COc1ccccc1CNc1nc(NCc2ccccc2SC)c2sccc2n1	u	18µM*	-99*	6.5µM*	6.5µM*
CCCCn1nnnc1C(CCc1ccccc1)N1CCC(n2c(=O)[nH]c3ccccc32)CC1 (centres undefined)	u	u	-56*	12µM*	12µM*
COc1ccc(C#Cc2ccc3c(c2)O[C@H](CN(C)C(C)=O)[C@H](C)CN([C@@H](C)CO)S3(=O)=O)cc1	-15%	-18%	22	23µM*	15µM*
